# Measured values: ChEMBL document CHEMBL2218924, “A broad activity screen in support of a chemogenomic map for kinase signalling research and drug discovery” (Biochem J, 2013)
# Key:
# [1] = target: T1, Ephrin type-A receptor 3 (Homo sapiens) (UniProt P29320); conditions: at 10 µM
# T1 sequence (whole entry): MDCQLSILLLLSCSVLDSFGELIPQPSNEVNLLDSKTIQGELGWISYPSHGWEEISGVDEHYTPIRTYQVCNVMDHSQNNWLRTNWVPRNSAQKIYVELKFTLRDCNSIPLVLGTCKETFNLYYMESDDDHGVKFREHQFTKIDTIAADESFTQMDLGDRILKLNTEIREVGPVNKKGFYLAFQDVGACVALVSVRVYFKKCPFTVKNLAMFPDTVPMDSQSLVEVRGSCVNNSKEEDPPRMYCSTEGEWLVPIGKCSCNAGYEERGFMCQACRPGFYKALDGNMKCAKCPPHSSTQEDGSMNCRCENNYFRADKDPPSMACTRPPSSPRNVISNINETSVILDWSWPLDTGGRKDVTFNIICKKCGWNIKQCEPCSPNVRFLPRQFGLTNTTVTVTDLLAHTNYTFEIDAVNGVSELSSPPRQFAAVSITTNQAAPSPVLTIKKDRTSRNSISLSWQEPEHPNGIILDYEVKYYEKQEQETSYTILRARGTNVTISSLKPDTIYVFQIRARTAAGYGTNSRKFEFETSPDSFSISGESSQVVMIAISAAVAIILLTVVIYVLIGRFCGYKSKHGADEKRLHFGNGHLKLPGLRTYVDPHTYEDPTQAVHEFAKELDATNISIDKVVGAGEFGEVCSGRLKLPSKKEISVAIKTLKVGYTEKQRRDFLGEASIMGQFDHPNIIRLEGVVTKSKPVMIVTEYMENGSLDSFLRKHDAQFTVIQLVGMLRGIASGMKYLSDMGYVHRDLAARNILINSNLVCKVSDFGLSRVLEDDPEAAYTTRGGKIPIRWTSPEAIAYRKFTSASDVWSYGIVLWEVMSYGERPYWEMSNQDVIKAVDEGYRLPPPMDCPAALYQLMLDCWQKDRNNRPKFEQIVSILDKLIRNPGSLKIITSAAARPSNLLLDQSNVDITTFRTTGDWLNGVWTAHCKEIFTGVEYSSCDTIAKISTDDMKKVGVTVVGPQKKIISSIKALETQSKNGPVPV
# [2] = target: Ephrin type-A receptor 4 (Homo sapiens) (UniProt P54764); conditions: at 1 µM
# Chain of Ephrin type-A receptor 4 (Homo sapiens) (P54764 whole entry): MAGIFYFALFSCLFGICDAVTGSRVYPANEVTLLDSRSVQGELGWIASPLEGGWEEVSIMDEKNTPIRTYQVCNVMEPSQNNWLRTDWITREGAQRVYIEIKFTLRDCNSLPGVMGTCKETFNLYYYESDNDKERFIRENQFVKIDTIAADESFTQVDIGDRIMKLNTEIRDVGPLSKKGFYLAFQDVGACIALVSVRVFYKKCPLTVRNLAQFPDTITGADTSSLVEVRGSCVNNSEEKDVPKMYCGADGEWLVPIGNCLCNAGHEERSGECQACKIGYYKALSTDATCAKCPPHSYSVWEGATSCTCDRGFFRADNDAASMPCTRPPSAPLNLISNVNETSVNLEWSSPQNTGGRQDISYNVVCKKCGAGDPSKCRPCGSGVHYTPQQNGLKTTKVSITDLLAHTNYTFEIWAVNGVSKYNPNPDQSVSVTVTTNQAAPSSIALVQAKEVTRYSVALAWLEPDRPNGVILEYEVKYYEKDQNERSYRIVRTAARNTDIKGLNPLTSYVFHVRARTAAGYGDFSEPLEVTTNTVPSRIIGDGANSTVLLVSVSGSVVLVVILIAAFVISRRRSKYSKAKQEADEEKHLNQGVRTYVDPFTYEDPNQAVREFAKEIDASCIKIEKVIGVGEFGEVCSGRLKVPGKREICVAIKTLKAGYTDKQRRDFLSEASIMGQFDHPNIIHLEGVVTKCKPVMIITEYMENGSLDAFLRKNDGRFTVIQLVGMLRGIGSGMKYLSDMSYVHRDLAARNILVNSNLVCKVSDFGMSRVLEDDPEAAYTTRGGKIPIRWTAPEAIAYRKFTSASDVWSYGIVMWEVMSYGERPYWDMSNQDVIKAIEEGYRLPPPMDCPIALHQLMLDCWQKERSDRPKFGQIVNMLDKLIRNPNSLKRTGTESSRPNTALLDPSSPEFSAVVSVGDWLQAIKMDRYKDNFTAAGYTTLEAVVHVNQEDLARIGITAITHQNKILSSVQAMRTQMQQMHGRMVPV
# [3] = target: Ephrin type-A receptor 5 (Homo sapiens) (UniProt P54756); conditions: at 1 µM
# Chain of Ephrin type-A receptor 5 (Homo sapiens) (P54756 whole entry): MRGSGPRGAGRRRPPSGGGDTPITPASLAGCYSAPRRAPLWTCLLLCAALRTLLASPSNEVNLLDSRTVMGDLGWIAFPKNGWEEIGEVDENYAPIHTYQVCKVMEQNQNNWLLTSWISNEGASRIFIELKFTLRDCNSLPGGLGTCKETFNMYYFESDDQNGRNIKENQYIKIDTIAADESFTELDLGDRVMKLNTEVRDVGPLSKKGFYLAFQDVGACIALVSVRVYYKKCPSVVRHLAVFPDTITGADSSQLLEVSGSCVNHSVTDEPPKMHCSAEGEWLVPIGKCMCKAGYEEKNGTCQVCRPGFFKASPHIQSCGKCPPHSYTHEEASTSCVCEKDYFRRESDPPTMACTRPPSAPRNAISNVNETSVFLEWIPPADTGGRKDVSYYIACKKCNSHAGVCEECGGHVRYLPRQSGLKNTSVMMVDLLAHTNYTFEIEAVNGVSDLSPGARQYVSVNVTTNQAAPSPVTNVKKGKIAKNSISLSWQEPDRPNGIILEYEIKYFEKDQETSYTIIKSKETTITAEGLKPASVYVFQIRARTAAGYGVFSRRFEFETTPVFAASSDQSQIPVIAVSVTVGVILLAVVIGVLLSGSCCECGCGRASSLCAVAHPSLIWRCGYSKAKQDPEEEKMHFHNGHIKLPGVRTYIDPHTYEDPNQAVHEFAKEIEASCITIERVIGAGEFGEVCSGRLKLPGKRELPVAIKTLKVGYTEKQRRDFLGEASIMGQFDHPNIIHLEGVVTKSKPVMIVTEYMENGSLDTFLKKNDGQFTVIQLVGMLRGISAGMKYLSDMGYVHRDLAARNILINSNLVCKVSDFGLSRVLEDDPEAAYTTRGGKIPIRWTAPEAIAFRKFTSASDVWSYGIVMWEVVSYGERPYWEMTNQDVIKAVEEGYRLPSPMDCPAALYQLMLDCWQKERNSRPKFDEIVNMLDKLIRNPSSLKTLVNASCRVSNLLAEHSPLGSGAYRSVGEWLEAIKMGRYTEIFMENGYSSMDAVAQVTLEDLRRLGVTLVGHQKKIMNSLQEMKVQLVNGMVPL
# [4] = target: Ephrin type-A receptor 5 (Homo sapiens) (UniProt P54756); conditions: at 10 µM
# [5] = target: Ephrin type-A receptor 7 (Homo sapiens) (UniProt Q15375); conditions: at 1 µM
# Chain of Ephrin type-A receptor 7 (Homo sapiens) (Q15375 28-998 limits assumed): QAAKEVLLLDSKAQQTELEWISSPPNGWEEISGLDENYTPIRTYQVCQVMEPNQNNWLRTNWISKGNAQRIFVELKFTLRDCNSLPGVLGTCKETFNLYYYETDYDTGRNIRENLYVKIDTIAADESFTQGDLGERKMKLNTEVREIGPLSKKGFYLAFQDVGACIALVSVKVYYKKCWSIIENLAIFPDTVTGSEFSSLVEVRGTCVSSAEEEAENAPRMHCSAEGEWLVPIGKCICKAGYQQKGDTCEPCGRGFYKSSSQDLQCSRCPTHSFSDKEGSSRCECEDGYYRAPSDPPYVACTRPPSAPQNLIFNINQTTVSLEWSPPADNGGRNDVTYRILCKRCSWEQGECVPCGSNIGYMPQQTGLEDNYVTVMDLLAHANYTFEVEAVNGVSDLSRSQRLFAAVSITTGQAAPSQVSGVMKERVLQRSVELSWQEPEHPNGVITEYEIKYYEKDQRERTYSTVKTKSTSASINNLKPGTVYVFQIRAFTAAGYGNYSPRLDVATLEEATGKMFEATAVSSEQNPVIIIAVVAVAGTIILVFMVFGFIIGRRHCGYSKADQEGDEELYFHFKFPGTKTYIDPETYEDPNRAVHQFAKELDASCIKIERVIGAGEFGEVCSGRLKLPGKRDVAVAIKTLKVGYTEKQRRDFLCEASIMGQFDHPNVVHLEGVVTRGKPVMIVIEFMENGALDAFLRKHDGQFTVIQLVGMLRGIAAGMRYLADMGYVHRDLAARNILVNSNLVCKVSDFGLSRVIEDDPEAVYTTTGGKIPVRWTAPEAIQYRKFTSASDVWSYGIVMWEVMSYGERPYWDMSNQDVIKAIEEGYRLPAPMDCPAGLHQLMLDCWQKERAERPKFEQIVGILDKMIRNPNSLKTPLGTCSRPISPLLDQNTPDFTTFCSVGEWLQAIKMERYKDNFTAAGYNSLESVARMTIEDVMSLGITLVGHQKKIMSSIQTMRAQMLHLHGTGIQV
# [6] = target: Ephrin type-A receptor 7 (Homo sapiens) (UniProt Q15375); conditions: at 10 µM
# [7] = target: T2, Ephrin type-A receptor 8 (Homo sapiens) (UniProt P29322); conditions: at 1 µM
# T2 sequence (whole entry): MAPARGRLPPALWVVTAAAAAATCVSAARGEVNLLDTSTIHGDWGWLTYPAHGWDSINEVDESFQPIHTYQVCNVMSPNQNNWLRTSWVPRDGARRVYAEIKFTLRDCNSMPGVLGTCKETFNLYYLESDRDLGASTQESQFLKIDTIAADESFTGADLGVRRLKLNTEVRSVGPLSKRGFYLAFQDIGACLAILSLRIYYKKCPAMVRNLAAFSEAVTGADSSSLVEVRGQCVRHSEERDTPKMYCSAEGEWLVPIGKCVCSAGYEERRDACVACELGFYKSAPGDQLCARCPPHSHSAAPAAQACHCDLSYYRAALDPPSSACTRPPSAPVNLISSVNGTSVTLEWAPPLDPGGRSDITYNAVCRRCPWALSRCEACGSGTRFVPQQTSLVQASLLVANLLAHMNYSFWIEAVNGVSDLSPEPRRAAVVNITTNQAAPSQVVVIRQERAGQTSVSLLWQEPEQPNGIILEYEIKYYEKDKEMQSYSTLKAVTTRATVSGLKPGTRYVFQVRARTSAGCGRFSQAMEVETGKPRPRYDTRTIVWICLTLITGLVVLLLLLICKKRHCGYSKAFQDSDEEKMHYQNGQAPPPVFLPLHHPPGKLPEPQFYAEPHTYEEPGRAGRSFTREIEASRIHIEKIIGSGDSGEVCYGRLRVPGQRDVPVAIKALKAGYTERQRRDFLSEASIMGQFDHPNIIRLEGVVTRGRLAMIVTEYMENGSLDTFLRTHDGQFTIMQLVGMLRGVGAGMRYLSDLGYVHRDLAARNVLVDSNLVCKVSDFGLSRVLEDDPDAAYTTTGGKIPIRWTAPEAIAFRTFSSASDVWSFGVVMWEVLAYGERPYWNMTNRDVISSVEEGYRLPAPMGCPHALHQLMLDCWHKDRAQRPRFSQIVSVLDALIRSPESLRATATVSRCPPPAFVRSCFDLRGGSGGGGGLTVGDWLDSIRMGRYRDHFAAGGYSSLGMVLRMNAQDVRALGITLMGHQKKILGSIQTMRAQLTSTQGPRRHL
# [8] = target: T2, Ephrin type-A receptor 8 (Homo sapiens); conditions: at 10 µM
# [9] = target: T3, Ephrin type-B receptor 1 (Homo sapiens) (UniProt P54762); conditions: at 1 µM
# T3 sequence (whole entry): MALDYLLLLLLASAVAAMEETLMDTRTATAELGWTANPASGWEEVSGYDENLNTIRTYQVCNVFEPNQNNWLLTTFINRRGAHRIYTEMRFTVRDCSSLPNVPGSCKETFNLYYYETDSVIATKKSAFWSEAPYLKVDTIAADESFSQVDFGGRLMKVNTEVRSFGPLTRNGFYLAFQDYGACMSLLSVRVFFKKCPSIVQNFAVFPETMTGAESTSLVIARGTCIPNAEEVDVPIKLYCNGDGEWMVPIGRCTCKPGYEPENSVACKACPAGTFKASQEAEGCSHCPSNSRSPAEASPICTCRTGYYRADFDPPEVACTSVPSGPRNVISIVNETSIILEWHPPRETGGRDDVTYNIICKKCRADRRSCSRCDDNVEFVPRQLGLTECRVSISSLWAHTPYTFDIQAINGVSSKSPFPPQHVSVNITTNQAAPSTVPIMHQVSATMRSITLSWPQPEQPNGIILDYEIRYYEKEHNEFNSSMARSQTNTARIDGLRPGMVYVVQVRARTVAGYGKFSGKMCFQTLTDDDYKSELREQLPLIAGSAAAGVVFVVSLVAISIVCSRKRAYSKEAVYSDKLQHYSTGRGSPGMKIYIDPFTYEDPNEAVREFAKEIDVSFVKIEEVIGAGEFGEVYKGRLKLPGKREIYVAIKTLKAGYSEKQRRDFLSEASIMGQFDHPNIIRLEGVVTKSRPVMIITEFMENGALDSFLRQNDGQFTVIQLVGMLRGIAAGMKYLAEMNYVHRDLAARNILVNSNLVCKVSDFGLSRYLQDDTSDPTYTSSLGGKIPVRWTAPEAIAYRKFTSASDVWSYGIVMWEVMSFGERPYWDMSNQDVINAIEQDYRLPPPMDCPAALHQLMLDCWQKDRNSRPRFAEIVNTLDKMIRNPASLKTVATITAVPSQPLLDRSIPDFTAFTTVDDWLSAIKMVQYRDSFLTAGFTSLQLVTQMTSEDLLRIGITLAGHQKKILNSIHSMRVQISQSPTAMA
# [10] = target: T3, Ephrin type-B receptor 1 (Homo sapiens); conditions: at 10 µM
# [11] = target: T4, Ephrin type-B receptor 3 (Homo sapiens) (UniProt P54753); conditions: at 10 µM
# T4 sequence (whole entry): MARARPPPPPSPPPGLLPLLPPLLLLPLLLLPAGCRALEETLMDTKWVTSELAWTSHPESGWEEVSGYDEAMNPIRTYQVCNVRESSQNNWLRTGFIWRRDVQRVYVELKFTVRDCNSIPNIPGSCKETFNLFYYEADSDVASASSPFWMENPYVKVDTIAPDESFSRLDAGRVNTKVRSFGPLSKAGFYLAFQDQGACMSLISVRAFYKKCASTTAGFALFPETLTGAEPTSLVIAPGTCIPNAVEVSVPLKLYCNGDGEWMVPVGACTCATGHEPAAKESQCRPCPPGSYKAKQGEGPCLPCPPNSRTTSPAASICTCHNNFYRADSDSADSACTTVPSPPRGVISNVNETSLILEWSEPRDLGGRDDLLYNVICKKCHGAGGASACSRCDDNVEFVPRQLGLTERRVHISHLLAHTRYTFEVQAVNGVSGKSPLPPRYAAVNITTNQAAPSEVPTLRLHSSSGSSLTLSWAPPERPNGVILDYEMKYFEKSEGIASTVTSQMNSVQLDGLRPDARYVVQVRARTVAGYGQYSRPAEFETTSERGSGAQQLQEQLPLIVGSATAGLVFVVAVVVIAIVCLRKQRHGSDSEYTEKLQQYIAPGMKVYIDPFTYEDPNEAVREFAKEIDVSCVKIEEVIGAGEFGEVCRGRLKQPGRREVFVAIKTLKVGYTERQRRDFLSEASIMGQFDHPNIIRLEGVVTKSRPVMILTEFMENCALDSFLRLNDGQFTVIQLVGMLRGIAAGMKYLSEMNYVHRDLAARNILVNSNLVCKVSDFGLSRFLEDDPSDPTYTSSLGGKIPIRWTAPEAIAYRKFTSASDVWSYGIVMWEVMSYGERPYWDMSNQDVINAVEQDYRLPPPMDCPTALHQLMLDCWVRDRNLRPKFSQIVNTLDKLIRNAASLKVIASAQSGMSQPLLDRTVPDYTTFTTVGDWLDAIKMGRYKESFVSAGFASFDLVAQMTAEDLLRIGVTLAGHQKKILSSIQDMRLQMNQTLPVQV
# [12] = target: T5, Ephrin type-B receptor 4 (Homo sapiens) (UniProt P54760); conditions: at 1 µM
# T5 sequence (whole entry): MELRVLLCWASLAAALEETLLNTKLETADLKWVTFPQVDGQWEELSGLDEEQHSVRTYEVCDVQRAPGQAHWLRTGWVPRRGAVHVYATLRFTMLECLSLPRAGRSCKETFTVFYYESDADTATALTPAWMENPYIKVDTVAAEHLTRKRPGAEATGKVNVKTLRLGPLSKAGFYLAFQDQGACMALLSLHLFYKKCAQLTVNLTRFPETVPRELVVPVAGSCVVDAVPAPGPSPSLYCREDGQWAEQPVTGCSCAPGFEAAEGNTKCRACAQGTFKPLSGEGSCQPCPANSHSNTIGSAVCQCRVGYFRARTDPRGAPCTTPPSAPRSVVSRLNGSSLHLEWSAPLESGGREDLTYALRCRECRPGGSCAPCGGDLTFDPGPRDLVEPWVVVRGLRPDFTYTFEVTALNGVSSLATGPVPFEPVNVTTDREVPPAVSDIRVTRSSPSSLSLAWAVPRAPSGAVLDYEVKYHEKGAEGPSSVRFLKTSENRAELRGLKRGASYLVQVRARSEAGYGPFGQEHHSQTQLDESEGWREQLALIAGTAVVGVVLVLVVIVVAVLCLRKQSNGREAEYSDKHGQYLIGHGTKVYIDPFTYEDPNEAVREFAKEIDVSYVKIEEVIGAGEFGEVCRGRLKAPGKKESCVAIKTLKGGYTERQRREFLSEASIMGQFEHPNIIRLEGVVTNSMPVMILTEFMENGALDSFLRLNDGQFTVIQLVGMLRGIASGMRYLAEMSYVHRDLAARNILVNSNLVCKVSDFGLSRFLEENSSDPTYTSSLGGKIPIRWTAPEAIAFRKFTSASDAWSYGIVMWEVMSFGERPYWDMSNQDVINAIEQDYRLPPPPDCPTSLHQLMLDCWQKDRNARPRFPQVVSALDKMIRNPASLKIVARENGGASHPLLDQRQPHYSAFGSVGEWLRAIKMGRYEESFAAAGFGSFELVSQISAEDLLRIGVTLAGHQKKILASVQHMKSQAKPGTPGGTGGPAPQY
# [13] = target: T5, Ephrin type-B receptor 4 (Homo sapiens); conditions: at 10 µM
# [14] = target: Receptor tyrosine-protein kinase erbB-4 (Homo sapiens) (UniProt Q15303); conditions: at 1 µM
# Chain of Receptor tyrosine-protein kinase erbB-4 (Homo sapiens) (Q15303 whole entry): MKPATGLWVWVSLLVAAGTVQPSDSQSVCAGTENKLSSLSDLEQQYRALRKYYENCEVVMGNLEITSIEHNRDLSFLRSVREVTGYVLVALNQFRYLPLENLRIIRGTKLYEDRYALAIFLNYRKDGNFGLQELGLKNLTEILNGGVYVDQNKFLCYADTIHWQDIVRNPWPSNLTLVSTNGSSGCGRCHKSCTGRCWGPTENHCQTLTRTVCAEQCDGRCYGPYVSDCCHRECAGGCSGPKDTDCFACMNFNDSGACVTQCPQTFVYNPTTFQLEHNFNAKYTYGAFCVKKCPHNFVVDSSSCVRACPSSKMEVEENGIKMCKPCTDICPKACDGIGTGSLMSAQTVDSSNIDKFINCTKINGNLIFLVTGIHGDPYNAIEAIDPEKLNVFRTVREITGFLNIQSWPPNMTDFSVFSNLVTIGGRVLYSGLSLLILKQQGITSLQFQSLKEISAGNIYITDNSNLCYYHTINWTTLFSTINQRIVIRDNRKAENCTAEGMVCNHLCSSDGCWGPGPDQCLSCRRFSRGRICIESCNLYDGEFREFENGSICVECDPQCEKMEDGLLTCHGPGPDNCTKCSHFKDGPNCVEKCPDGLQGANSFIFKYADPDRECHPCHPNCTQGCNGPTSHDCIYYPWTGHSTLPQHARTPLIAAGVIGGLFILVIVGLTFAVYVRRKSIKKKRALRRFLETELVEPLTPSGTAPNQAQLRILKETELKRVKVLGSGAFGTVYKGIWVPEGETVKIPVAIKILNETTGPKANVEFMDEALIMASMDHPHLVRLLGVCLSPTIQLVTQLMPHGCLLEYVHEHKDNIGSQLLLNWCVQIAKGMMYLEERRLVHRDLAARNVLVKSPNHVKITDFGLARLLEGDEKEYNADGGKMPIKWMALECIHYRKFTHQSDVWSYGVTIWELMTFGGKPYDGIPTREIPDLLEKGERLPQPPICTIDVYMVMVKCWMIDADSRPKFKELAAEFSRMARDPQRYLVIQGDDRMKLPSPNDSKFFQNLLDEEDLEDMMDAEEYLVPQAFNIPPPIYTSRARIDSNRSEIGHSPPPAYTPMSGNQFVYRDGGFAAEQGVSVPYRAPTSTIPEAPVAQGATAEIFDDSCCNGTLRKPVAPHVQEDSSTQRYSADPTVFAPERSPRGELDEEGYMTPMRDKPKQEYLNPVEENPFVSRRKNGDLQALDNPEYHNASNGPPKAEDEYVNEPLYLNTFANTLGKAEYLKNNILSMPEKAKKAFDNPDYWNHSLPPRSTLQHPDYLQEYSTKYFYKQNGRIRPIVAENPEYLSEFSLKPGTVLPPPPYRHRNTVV
# [15] = target: Receptor tyrosine-protein kinase erbB-4 (Homo sapiens) (UniProt Q15303); conditions: at 10 µM
# [16] = target: Focal adhesion kinase 1 (Homo sapiens) (UniProt Q05397); conditions: at 1 µM
compound,measurement,setting,value
CC(C)c1nn(-c2c(Cl)cccc2Cl)c2nc(Cc3ccc(OCCO)cc3)[nH]c(=O)c12,residual activity,[1],85%
same,residual activity,[2],121%
same,residual activity,[3],106%
same,residual activity,[4],106%
same,residual activity,[5],97%
same,residual activity,[6],88%
same,residual activity,[7],94%
same,residual activity,[8],89%
same,residual activity,[9],90%
same,residual activity,[10],84%
same,residual activity,[11],108%
same,residual activity,[12],86%
same,residual activity,[13],76%
same,residual activity,[14],103%
same,residual activity,[15],91%
same,residual activity,[16],109%
